Sampled rows, rich in hits. Any-hit rate of the full collection: about 2.5%.
Cruzain inh Det = blocks cruzain activity in presence of Triton detergent | P25779 | purified cruzain, Z-FR-AMC fluorescence, 0.01% Triton | Potency, µM, actives largely listed as inhibitors | 200,000 compounds, 0.43% hits | AID 1478; further: nearly all actives have a fitted effect of over 40% in size
Target sequence (P25779 123-467 limits assumed): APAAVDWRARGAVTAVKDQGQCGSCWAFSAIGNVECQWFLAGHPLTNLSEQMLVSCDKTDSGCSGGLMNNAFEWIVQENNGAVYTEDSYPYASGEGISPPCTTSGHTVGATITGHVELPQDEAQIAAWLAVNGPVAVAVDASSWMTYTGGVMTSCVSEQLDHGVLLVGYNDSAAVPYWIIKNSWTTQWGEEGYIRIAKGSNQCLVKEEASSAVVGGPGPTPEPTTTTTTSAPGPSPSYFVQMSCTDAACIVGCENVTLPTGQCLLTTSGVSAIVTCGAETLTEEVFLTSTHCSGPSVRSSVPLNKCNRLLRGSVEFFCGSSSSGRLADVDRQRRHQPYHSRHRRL
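Detergent-containing arm of a paired screen for aggregation-based inhibition: 0.01% Triton X-100 present. Cruzain at 1.5 nM cleaved 2 uM Z-FR-AMC at pH 5.5 with 5 mM DTT; AMC fluorescence gain over 60 s measured activity.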
Cruzain noTriton = inhibitors of Trypanosoma cruzi cruzain without detergent; P25779; purified cruzain, Z-FR-AMC fluorescence, no detergent; Potency, µM, most hits filed as inhibitors; 200,000 compounds, 2.3% hits; further: nearly all actives have a fitted effect of over 40% in size
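Detergent-free condition (0.00005% Triton X-100) in acetate buffer pH 5.5 with DTT. 1.5 nM enzyme and compound were pre-mixed 15 min, then 2 uM Z-FR-AMC substrate added; reaction progress from fluorescence change between first and third reads (60 s).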
Papain inh = papain (Carica papaya) inhibition counter-screen; shares compounds with Cruzain inh Det; purified papain, Z-FR-AMC fluorescence cleavage; Potency, µM, actives largely listed as inhibitors; 410 compounds, 41% hits; further: nearly all actives have a fitted effect of over 35% in size
Target sequence (P00784 whole entry, looked up): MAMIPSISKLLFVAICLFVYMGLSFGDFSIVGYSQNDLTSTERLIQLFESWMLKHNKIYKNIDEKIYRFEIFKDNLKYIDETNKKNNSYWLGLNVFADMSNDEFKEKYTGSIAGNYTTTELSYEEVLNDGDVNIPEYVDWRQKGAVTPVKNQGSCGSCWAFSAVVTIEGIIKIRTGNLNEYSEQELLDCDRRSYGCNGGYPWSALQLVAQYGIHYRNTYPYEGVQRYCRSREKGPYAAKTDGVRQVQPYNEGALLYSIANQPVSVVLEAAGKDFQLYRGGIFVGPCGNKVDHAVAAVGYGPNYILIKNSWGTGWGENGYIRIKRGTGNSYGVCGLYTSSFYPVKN
Numbers stand for hits; ! = not active in a repeat. The call rests on the fitted dose curve; in most records, active means well fitted curve in the direction sought with a large enough effect; inconclusive means small, poorly fitted or top-dose-only effect, or another doubt; inactive means no such curve, though single readings can be large; an effect the other way counts as inactive or inconclusive.

Results for CCOc1ccccc1Nc1sc(C(=O)c2ccccc2)c(N)c1S(=O)(=O)c1ccc(C)cc1 ?
Cruzain inh Det: inactive; Cruzain noTriton: inconclusive

What do the screens show for `Nc1nc(N)c2nc(-c3ccccc3)c(N)nc2n1`?
Cruzain inh Det: 31.6µM!; Cruzain noTriton: 7.94µM!; Papain inh: 22.4µM

What do the screens show for `CCc1ccc(C(=O)c2cnc3ccc(C)cc3c2S(=O)(=O)c2ccc(OC)cc2)cc1`?
Cruzain inh Det: inactive; Cruzain noTriton: inactive

Results for O=c1[nH]c(SCc2c(Cl)c(Cl)c(Cl)c(Cl)c2Cl)nc(=S)[nH]1 ?
Cruzain inh Det: inactive; Cruzain noTriton: inactive

What do the screens show for `COc1nc(C#N)nc(N(C)C)n1`?
Cruzain inh Det: 10µM; Cruzain noTriton: 13µM; Papain inh: 16µM

Results for O=C(NCc1ccccn1)c1ccc([N+](=O)[O-])cc1 ?
Cruzain inh Det: inactive; Cruzain noTriton: inactive

What do the screens show for `N#Cc1nc(N2CCCCC2)nc(N(c2ccccc2)c2ccccc2)n1`?
Papain inh: 2.8µM

How did O=C(Nc1ccc(C(=O)N2CCN(c3ccc(Cl)cc3)CC2)cc1)c1nsc2ccccc12 do in these assays?
Cruzain inh Det: inactive; Cruzain noTriton: inactive

How did CC(C)c1ccc(NC(=O)CSC2=Nc3ccccc3C3=NC(CC(=O)NC4CCCCC4)C(=O)N23)cc1 (centres undefined) do in these assays?
Cruzain inh Det: inactive; Cruzain noTriton: inactive

What do the screens show for `CCOc1nc(C#N)nc(N(c2ccccc2)c2ccccc2)n1`?
Papain inh: inactive

How did CC[C@H](CN(C)C)C(=O)c1ccco1 do in these assays?
Cruzain inh Det: inactive; Cruzain noTriton: inactive

What do the screens show for `CCN1CCN(C(c2cccc(F)c2)c2c(O)cc(C)n(Cc3ccco3)c2=O)CC1` (centres undefined)?
Cruzain inh Det: inactive; Cruzain noTriton: inconclusive

Results for CC(C)C[C@@H](CC(=O)N[C@@H](CCC(=O)O)CC(=O)O)NC(=O)[C@@H]1CNCC[C@H]1NC(=O)C[C@H](CCCN)NC(=O)C[C@H](CO)NC(=O)[C@@H]1CNCC[C@H]1N ?
Cruzain inh Det: inactive; Cruzain noTriton: inactive

Results for CC(C)NC(=O)c1ccccc1NC(=O)/C=C/c1ccc([N+](=O)[O-])cc1 ?
Cruzain inh Det: inactive; Cruzain noTriton: inactive

Results for CC(C)(C)c1ccc(OCCn2c(CCNC(=O)C3CCCCC3)nc3ccccc32)cc1 ?
Papain inh: inactive

What do the screens show for `O=C(CS(=O)(=O)c1nc(-c2ccc(Cl)cc2)cn1-c1ccccc1)Nc1cccc(Cl)c1`?
Cruzain inh Det: inconclusive; Cruzain noTriton: inactive

How did CC(C)C[C@H](N)c1nnc(S(=O)(=O)Cc2cccc(F)c2)o1 do in these assays?
Cruzain inh Det: 11µM; Cruzain noTriton: 13µM; Papain inh: inactive

What do the screens show for `CN(C)c1nc(C#N)nc(N2CCOCC2)n1`?
Cruzain inh Det: 4µM; Cruzain noTriton: 3.2µM; Papain inh: 2.2µM

How did COc1ccc(N=Cc2nc(-c3ccccc3)oc2OC(=O)c2ccccc2)cc1 do in these assays?
Cruzain inh Det: 10µM; Cruzain noTriton: 16µM; Papain inh: inactive

What do the screens show for `COc1ccc(-c2nc3sc(CCNC(=O)C(=O)Nc4cc(C)cc(C)c4)c(C)n3n2)cc1`?
Cruzain inh Det: inactive; Cruzain noTriton: inactive

Results for c1ccc(Nc2ncnc3sc4c(c23)CCC4)cc1 ?
Cruzain inh Det: inactive; Cruzain noTriton: inactive

Results for CCC1CCCCN1C(=O)Cn1c(=O)oc2cc(S(=O)(=O)N3CCCCC3)ccc21 (centres undefined) ?
Cruzain inh Det: inactive; Cruzain noTriton: inactive

How did N#Cc1nc(N2CCCCC2)nc(N2CCCCC2)n1 do in these assays?
Papain inh: 2.2µM

Results for CCOCCc1nn2c(=O)cc(COC(=O)c3ccccc3NC(=O)c3ccccc3F)nc2s1 ?
Cruzain inh Det: inactive; Cruzain noTriton: inactive

Results for Cc1ccc(-c2nnn(CC(=O)N(c3ccc(F)cc3)C(C(=O)NC(C)(C)C)c3ccco3)n2)o1 (centres undefined) ?
Cruzain inh Det: inactive; Cruzain noTriton: inactive

How did COC(=O)[C@H]1[C@H]2CC3c4[nH]c5ccccc5c4CCN3C[C@@H]2CC[C@@H]1O (some centres undefined) do in these assays?
Cruzain inh Det: inactive; Cruzain noTriton: inactive

How did COc1ccc(Cl)cc1NC(=O)N1CCN(S(=O)(=O)c2ccc3c(ccn3C)c2)CC1 do in these assays?
Cruzain inh Det: inactive; Cruzain noTriton: inconclusive

What do the screens show for `Cc1ccc(-c2cc(C(=O)OCC(=O)Nc3cc(C)on3)c3ccccc3n2)c(C)c1`?
Cruzain inh Det: inactive; Cruzain noTriton: inactive

How did CCn1cnc2cc(NS(=O)(=O)c3ccc(C)cc3)ccc21 do in these assays?
Cruzain inh Det: inactive; Cruzain noTriton: inactive

Results for COc1cccc(CNC(=O)c2sc3ncccc3c2-n2c(C)ccc2C)c1OC ?
Cruzain inh Det: inactive; Cruzain noTriton: inactive

How did Cc1c(C(=O)NCCN(C)C)sc2nc3n(c(=O)c12)CCC3 do in these assays?
Cruzain inh Det: inactive; Cruzain noTriton: inactive

What do the screens show for `Nc1ccc2ncccc2c1`?
Cruzain inh Det: inactive; Cruzain noTriton: inactive

How did O=C(CNC(=O)C1CCCCC1)OCC(=O)c1ccccc1 do in these assays?
Papain inh: 16µM

What do the screens show for `Cc1ccc(SCC(=O)Nc2cccc(-c3nc4cc(Cl)ccc4o3)c2C)cc1`?
Cruzain inh Det: inactive; Cruzain noTriton: inactive

Results for CCN(c1ccccc1)c1nc(N)nc(C#N)n1 ?
Papain inh: 11µM

What do the screens show for `CC1=Nc2cc(C(=O)NC3CCCC3)ccc2Sc2ccc(Cl)cc21`?
Cruzain inh Det: inactive; Cruzain noTriton: inconclusive

How did NS(=O)(=O)c1ccc(N/C=C\C(=O)c2ccc3ccccc3c2)cc1 do in these assays?
Cruzain inh Det: 8.91µM; Cruzain noTriton: 6.31µM; Papain inh: inactive

What do the screens show for `CCC(C)NC(=O)c1ccc2nc(-c3ccco3)c(-c3ccco3)nc2c1` (centres undefined)?
Papain inh: 16µM

What do the screens show for `CCOC(=O)CNc1nc(C#N)nc(N2CCOCC2)n1`?
Cruzain inh Det: 2.2µM; Cruzain noTriton: 2µM; Papain inh: 2.2µM

How did CCCCC1=CC2=C(OC(C)=O)C(=O)C(C)(OC(=O)c3ccc(Cl)nc3)C(=O)C2=CO1 (centres undefined) do in these assays?
Cruzain inh Det: inactive; Cruzain noTriton: inactive

Results for Cc1ccc2nc(-c3ccc(NC(=O)CN4C(=O)c5ccccc5C4=O)cc3)sc2c1 ?
Cruzain inh Det: inactive; Cruzain noTriton: inactive

How did CCC1=C2CC[C@H]3C(=O)N(c4ccccc4)C(=O)[C@H]3[C@H]2[C@@]2(Cc3ccccc3)C(=NCc3ccccc3)OC(=O)N2C1=O do in these assays?
Cruzain inh Det: inactive; Cruzain noTriton: inactive

How did N#Cc1nc(N)nc(N2CCCCC2)n1 do in these assays?
Papain inh: 5µM

What do the screens show for `COCCn1c(=N)c(C(=O)NC(C)c2ccccc2)cc2c(=O)n3cc(C)ccc3nc21` (centres undefined)?
Cruzain inh Det: inactive; Cruzain noTriton: inactive

What do the screens show for `COc1ccc(CCCc2nnc(SCC(=O)Nc3ccc(F)cc3)o2)cc1C`?
Cruzain inh Det: inactive; Cruzain noTriton: inactive

How did O=C(NCCc1ccccc1)c1ccc2c(c1)N(Cc1ccc(F)cc1)C(=O)CS2 do in these assays?
Cruzain inh Det: inactive; Cruzain noTriton: inactive

What do the screens show for `Cc1ccc(OCCn2c(CCNC(=O)C3CCCCC3)nc3ccccc32)cc1`?
Cruzain inh Det: 1.3µM; Cruzain noTriton: inactive; Papain inh: inactive

What do the screens show for `N#Cc1nc(N2CCCCC2)nc(N2CCOCC2)n1`?
Cruzain inh Det: 0.89µM; Cruzain noTriton: 1µM; Papain inh: 1µM

Results for CCN(CC)c1nc(C#N)nc(N2CCOCC2)n1 ?
Papain inh: 1µM

Results for Cc1ccc(OCCCCn2c(CCNC(=O)C3CCCCC3)nc3ccccc32)cc1 ?
Papain inh: 32µM

How did CCCNC(=O)Cn1c(SCc2ccccc2C)nc2ccncc21 do in these assays?
Papain inh: inactive

How did CNC(=O)c1ccc2nc(-c3ccccc3)c(-c3ccccc3)nc2c1 do in these assays?
Papain inh: inactive

Screening results (PubChem)
